± gives the standard deviation of the averaged measurements.
Key:
IL-6-GFP PC-9GR = assay: cell viability (CCK-8 OD) relative to DMSO control (fraction of control); higher = more viable cells; details: compound concentration: 10 uM; treatment time: 48 h
How it was run: (§1)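 PC-9 and PC-9GR lung cancer cells carrying a lentiviral construct that overexpresses IL-6-GFP were seeded in 96-well plates at 3000 cells/well. Every compound in a purchased 510-compound library was applied at a final 10 μM for 48 h, and a parallel set of plates was kept for GFP imaging. Cell viability was read by CCK-8 absorbance, taking each well's optical density as a ratio to the vehicle control well. Two independent replicates were run.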

IL-6-GFP PC-9 = assay: as above; details: compound concentration: 10 uM; treatment time: 48 h
How it was run: as §1

| Compound | cell viability (IL-6-GFP PC-9GR) | cell viability (IL-6-GFP PC-9) |
| --- | --- | --- |
| Cc1c(O)c(C)c2c(c1O)C(=O)CC(c1ccc(O)cc1)O2 (stereo unspecified) [Farrerol] | 1.19 ± 0.11 | 1.05 ± 0.037 |
| COc1c2ccoc2cc2oc(=O)ccc12 [Bergapten] | 0.902 ± 0.041 | 0.8378 ± 0.0073 |
| COc1nc2ccc(Br)cc2cc1C(c1ccccc1)C(O)(CCN(C)C)c1cccc2ccccc12 (stereo unspecified) [Bedaquiline] | 0.849 ± 0.0096 | 0.85 ± 0.17 |
| O=C(CCCCCCC(=O)Nc1ccccc1)NO [Vorinostat (SAHA, MK0683)] | 0.449 ± 0.048 | 0.418 ± 0.095 |
| CCC(C)C(=O)OC1CC(O)C=C2C=CC(C)C(CCC(O)CC(O)CC(=O)[O-])C21.[Na+] (stereo unspecified) [Pravastatin sodium] | 0.932 ± 0.038 | 1.17 ± 0.016 |
| CC(CCC(=O)NCCS(=O)(=O)O)C1CCC2C3C(O)CC4CC(O)CCC4(C)C3CCC12C (stereo unspecified) [Tauroursodeoxycholic Acid (TUDCA)] | 1.2 ± 0.37 | 1.24 ± 0.23 |
| CC(=O)OC[C@H]1O[C@@H]([S-])[C@H](OC(C)=O)[C@@H](OC(C)=O)[C@@H]1OC(C)=O.CCP(CC)CC.[Au+] [Auranofin] | 0.00506 ± 0.12 | 0.0702 ± 0.04 |
| COC(=O)CC(O)(CCCC(C)(C)O)C(=O)OC1C(OC)=CC23CCCN2CCc2cc4c(cc2C13)OCO4 (stereo unspecified) [Homoharringtonine] | 0.275 ± 0.17 | 0.358 ± 0.042 |
| CC1(C)CCC(C)(C)c2cc(NC(=O)c3ccc(C(=O)O)cc3)ccc21 [Tamibarotene] | 1.55 ± 0.76 | 1.28 ± 0.11 |
| C=C1CCC2C(C)(COC(=O)CCC(=O)O)C(OC(=O)CCC(=O)O)CCC2(C)C1/C=C/C1=CCOC1=O (stereo unspecified) [Dehydroandrographolide Succinate] | 0.966 ± 0.062 | 1.16 ± 0.016 |
| COc1cccc2c1C(=O)c1c(O)c3c(c(O)c1C2=O)CC(O)(C(=O)CO)CC3OC1CC(N)C(OC2CCCCO2)C(C)O1 (stereo unspecified) [Pirarubicin] | 0.33 ± 0.12 | 0.208 ± 0.13 |
| Nc1ccc(O)c(C(=O)O)c1 [Mesalamine] | 1.27 ± 0.035 | 1.06 ± 0.072 |
| CCCCC(=O)OC1(C(=O)CO)C(C)CC2C3CCC4=CC(=O)C=CC4(C)C3(F)C(O)CC21C (stereo unspecified) [Betamethasone Valerate] | 1.11 ± 0.14 | 0.804 ± 0.026 |
| O=C(OCC1OC(OC(=O)c2cc(O)c(O)c(OC(=O)c3cc(O)c(O)c(O)c3)c2)C(OC(=O)c2cc(O)c(O)c(OC(=O)c3cc(O)c(O)c(O)c3)c2)C(OC(=O)c2cc(O)c(O)c(OC(=O)c3cc(O)c(O)c(O)c3)c2)C1OC(=O)c1cc(O)c(O)c(OC(=O)c2cc(O)c(O)c(O)c2)c1)c1cc(O)c(O)c(OC(=O)c2cc(O)c(O)c(O)c2)c1 (stereo unspecified) [Tannic acid] | 1.05 ± 0.11 | 1.2 ± 0.23 |
| CCc1cccc2c3c([nH]c12)C(CC)(CC(=O)O)OCC3 (stereo unspecified) [Etodolac] | 1.22 ± 0.018 | 0.989 ± 0.076 |
| C=CC1=C(C)c2cc3nc(cc4[nH]c(cc5[nH]c(cc1n2)c(C)c5C=C)c(C)c4CCC(=O)O)C(CCC(=O)O)=C3C [Protoporphyrin IX] | 0.345 ± 0.26 | 0.995 ± 0.17 |
| Cc1ccc(C2OC(CO)C(O)C(O)C2O)cc1Cc1ccc(-c2ccc(F)cc2)s1.Cc1ccc(C2OC(CO)C(O)C(O)C2O)cc1Cc1ccc(-c2ccc(F)cc2)s1.O (stereo unspecified) [Canagliflozin hemihydrate] | 1.12 ± 0.2 | 0.932 ± 0.22 |
| CC(C)Cc1ccc(C(C)C(=O)O)cc1.NCCCCC(N)C(=O)O (stereo unspecified) [Ibuprofen Lysine] | 1.28 ± 0.21 | 1.25 ± 0.29 |
| O=C(OCCOCCO)c1ccccc1Nc1cccc(C(F)(F)F)c1 [Etofenamate] | 1.01 ± 0.29 | 1.24 ± 0.13 |
| Cc1cnc(Nc2ccc(OCCN3CCCC3)cc2)nc1Nc1cccc(S(=O)(=O)NC(C)(C)C)c1 | 0.186 ± 0.081 | 0.3 ± 0.12 |
| CC1(C(=O)O)CCC2(C)CCC3(C)C(=CC(=O)C4C5(C)CCC(OC6OC(C(=O)O)C(O)C(O)C6OC6OC(C(=O)O)C(O)C(O)C6O)C(C)(C)C5CCC43C)C2C1 (stereo unspecified) [Glycyrrhizin (Glycyrrhizic Acid)] | 1.47 ± 0.11 | 1.29 ± 0.022 |
| CC1(C)SC2C(NC(=O)C(c3ccccc3)S(=O)(=O)[O-])C(=O)N2C1C(=O)[O-].[Na+].[Na+] (stereo unspecified) [Sulbenicillin Sodium] | 0.802 ± 0.17 | 0.857 ± 0.019 |
| CC1=NN(c2ccc(C)c(C)c2)C(=O)/C1=N\Nc1cccc(-c2cccc(C(=O)O)c2)c1O.NCCO.NCCO [Eltrombopag Olamine] | 1.23 ± 0.034 | 0.966 ± 0.02 |
| CCCS(=O)(=O)Nc1ccc(F)c(C(=O)c2c[nH]c3ncc(-c4ccc(Cl)cc4)cc23)c1F [Vemurafenib (PLX4032, RG7204)] | 1.06 ± 0.1 | 1.05 ± 0.15 |
| CC(C)(O)CNc1nc(Nc2ccnc(C(F)(F)F)c2)nc(-c2cccc(C(F)(F)F)n2)n1 [Enasidenib (AG-221)] | 1.25 ± 0.65 | 1.03 ± 0.018 |
| CCC1(O)CC2CN(CCc3c([nH]c4ccccc34)C(C(=O)OC)(c3cc4c(cc3OC)N(C)C3C(O)(C(=O)OC)C(OC(C)=O)C5(CC)C=CCN6CCC43C65)C2)C1.O=S(=O)(O)O (stereo unspecified) [Vinblastine sulfate] | 0.475 ± 0.069 | 0.655 ± 0.084 |
| CS(=O)(=O)c1ccc(C(=O)Nc2ccc(Cl)c(-c3ccccn3)c2)c(Cl)c1 [Vismodegib (GDC-0449)] | 1.05 ± 0.072 | 0.311 ± 0.32 |
| CC(C)=CCC/C(C)=C/CC/C(C)=C/CCC(=O)OC/C=C(\C)CCC=C(C)C [Gefarnate] | 0.851 ± 0.023 | 1.06 ± 0.17 |
